Sampled rows, rich in hits. Any-hit rate of the full collection: about 12%.
Sfp inh: Sfp phosphopantetheinyl transferase inhibition. AID 1490. Biochemical Sfp PPTase activity, qHTS. Potency, µM, hits mostly inhibitors. 310,000 compounds, 3.5% hits. Q9F4F7;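 also: the enzyme is Sfp with the accession as filed and its product quenches rhodamine fluorescence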
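Reaction rates are the 30-min fluorescence difference (ex 525, em 598 nm) in wells containing 15 nM Sfp, 5 uM rhodamine-CoA and 12.5 uM BHQ-2-YbbR at pH 7.6 with 10 mM MgCl2.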
ALDH1A1 inh: blocks purified human ALDH1A1 activity; 220,000 compounds, 7.3% hits; Potency, µM (series often up to 75.3 µM), hits mostly inhibitors; Purified ALDH1A1, NADH fluorescence, propionaldehyde substrate; AID 1030; P00352; active = well fitted inhibition curve with a large enough effect, not every such curve was filed as active; inconclusive = small, poorly fitted or top-dose-only effect, or another doubt; inactive = no such curve, though single readings can be large or run the other way
RORgamma inh: ROR gamma (mouse) transcription inhibition. Potency, µM (doses to about 53.6 µM), most hits filed as inhibitors. AID 2551. P51450. 310,000 compounds, 5.4% hits. Drosophila S2 Gal4-RORgamma UAS-luciferase reporter, 20 h; also: nearly all actives have a fitted effect of over 60% in size
Target sequence (P51450 whole entry, looked up, the tested form may be a part): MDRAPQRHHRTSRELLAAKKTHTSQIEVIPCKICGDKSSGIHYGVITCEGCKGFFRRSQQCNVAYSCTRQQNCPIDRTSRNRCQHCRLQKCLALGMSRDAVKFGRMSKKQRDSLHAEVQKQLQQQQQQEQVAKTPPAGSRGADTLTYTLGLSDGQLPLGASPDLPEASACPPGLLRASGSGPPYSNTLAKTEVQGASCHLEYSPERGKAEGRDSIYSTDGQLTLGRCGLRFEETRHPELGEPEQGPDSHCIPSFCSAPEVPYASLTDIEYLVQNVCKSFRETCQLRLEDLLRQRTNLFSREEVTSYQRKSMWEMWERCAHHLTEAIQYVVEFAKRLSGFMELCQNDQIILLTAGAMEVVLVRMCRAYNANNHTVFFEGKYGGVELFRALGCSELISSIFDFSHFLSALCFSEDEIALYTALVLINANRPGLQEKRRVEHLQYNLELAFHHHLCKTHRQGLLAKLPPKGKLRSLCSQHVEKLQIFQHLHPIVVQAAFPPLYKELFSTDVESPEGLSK
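In this cell-based reporter format, copper sulfate (700 uM final) drives Gal4–ROR gamma fusion expression from a metallothionein promoter in Drosophila Schneider cells; compounds preincubated 1 hr, reporter read after 20 hr at ambient temperature.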
PLK1 PBD inh: blocks phosphopeptide binding to human PLK1 polo-box domain. Plk1 PBD binding of FITC phosphopeptide, fluorescence polarization. Potency, µM, usual class: inhibitors. 360,000 compounds, 2.8% hits. AID 720504; also: series mostly up to about 57 µM; nearly all actives have a fitted effect of over 65% in size
Gal4-VP16 FLuc: Gal4-VP16 reporter inhibition counter-screen | Drosophila S2 Gal4-VP16 UAS-luciferase, luminescence, 20 h | Potency, µM (highest dose often 53.6 µM), most hits filed as inhibitors | 310,000 compounds, 3.5% hits;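 also: Gal4-VP16 expression switched on by copper sulfate through the metallothionein promoter; nearly all actives have a fitted effect of over 50% in size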
Numbers stand for hits; i = inactive; ? = inconclusive; nt = no result shown; [ ] = remark or other dose. Unless noted, calls follow the shape of the dose curve; as a rule, active = well fitted curve in the direction sought with a large enough effect; inconclusive = small, poorly fitted or top-dose-only effect, or another doubt; inactive = no such curve, though single readings can be large; an effect the other way counts as inactive or inconclusive.

SMILES	Sfp inh	ALDH1A1 inh	RORgamma inh	PLK1 PBD inh	Gal4-VP16 FLuc
COc1ccc(Cc2c(-c3ccc(C)cc3)nc3cc(C)c(Br)c(C)n23)c(C)c1	nt	nt	nt	i	nt
Cc1ccc(NC(=O)C(NS(=O)(=O)c2cccc3nsnc23)C(C)C)nc1 (stereo not drawn)	i	i	i	i	i
COc1ccc(Cl)cc1NC(=O)C/C(C)=N/NC(=O)c1ccccc1Cl	i	nt	i[1.91 µM]	i	12.6µM
Cc1cc(NC(=O)CSc2cc(Cl)ccc2Cl)n(-c2ccccc2)n1	i	?	i	i	i
Nc1nc(O)c(Sc2ccccc2[N+](=O)[O-])c(=O)[nH]1	i	nt	i	12µM	i
Cc1cccc(OCCSc2nc3ccccc3n2CCC(=O)O)c1	i	nt	i	i	i
Cc1ccc(C(=O)CC(=O)COc2ccc(Cl)cc2C)cc1	i	i	10µM	i	4.5µM
O=C(N=Nc1ccc(NOC(=O)c2ccccc2Br)cc1)c1ccccc1O	79µM	22µM	?	nt	?
Cc1ccc(C(=O)Nc2ccc3c(c2)CCC3)o1	i	18µM	?	i	13µM
COc1ccc(Cl)cc1S(=O)(=O)NC(C)C(=O)NCc1ccc2c(c1)OCO2 (stereo not drawn)	i	nt	i	24µM	i
Cc1ccc(-c2c(C(=O)NC(C)C)oc(=O)c3ccccc23)cc1	?	1.41µM	i	i	i
COc1ccccc1CNc1cc(-c2ccccc2Cl)ncn1	i	i	i	nt	i
C=C(C)C(=O)/C=C/c1ccc(Br)cc1	i	i	i	nt	i
COC(=O)CCN(Cc1ccco1)S(=O)(=O)c1ccc(F)cc1Br	i	nt	i	nt	i
COc1ccc(Cl)cc1C(=O)Nc1ccc(NC(C)=O)cc1	i	?	i	i	i
O=C(NCc1ccccc1)C(c1ccc(C(F)(F)F)cc1)N1CCN(CCN2CCOCC2)CC1 (stereo not drawn)	nt	nt	nt	i	nt
CN1CCC2(CC1)CCN(C(=O)c1cccc(F)c1)CC2	i	i	i	nt	i
CCn1c(SCC(=O)Nc2oc(C)c3c(C)n[nH]c(=O)c23)nnc1-c1ccco1	nt	nt	nt	i	nt
COc1ccc(CN(C)CC(=O)Nc2ccc(SC(F)F)cc2)cc1OC	i	i	i	26.7µM	?
O=C(COC(=O)/C=C/c1ccc(F)cc1)NCc1ccco1	i	i	i	i	i
COc1ccc(-c2nsc3c(N4CCCCC4C)ncnc23)cc1 (stereo not drawn)	i	i	0.282µM	i	?
O=C(NC(NC(=S)Nc1ccccc1)C(Cl)(Cl)Cl)c1cccc(Cl)c1 (stereo not drawn)	i	?	11µM	i	?
CCCCCCCCCCCCCCC(O)C[N+](C)(CCO)CCO (stereo not drawn)	nt	nt	nt	i	nt
Cc1cc(C)c(C(=O)CC(=O)c2ccccc2Cl)c(O)c1	?	nt	2.2µM	i	4.5µM
Cc1nc2cnc(N3CCN(C)CC3)nc2n(C2CC2)c1=O	i	?	i	nt	i
SMILES	Sfp inh	ALDH1A1 inh	RORgamma inh	PLK1 PBD inh	Gal4-VP16 FLuc
CCCCCCCCCCCCCCCCN	i	nt	i	nt	i
COc1ccccc1C(=O)OCc1c(-c2ccccc2)ncc2ccccc12	nt	nt	nt	i	nt
O=C(N/N=C/c1ccc[nH]1)c1cc2ccccc2cc1O	i	nt	1.12µM	i	?
Cc1ccc2nc(-c3cc(-c4ccccc4)no3)cn2c1	i	nt	1.4µM	i	4µM
Cc1csc(NC(=O)c2ccc(C(=O)Nc3nc(C)cs3)cc2)n1	i	i	i	nt	i
CCCCc1ccc(CC(=O)Nc2cc(S(=O)(=O)N3CCOCC3)ccc2O)cc1	nt	nt	nt	15µM	nt
CNc1cc(C(=O)Nc2cccc(OCc3ccccc3)c2)ncn1	nt	nt	nt	i	nt
CC(C)n1c(-c2ccc(C(C)(C)C)cc2)n[nH]c1=S	i	?	4.5µM	i	10µM
CCN(CC(=O)NC(C)(C)C)Cc1nc2c(Br)cc(Br)cc2c(=O)[nH]1	i	i	0.71µM	i	3.2µM
O=C(Nc1ccccc1F)c1csc([C@@H]2C[C@H](O)[C@@H](CO)O2)n1	nt	nt	nt	i	nt
CNC(=S)N/N=C1\CC(c2ccccc2)Oc2ccccc21 (stereo not drawn)	i	i	?	i	?
C[Si](C)(c1ccc(C(=O)O)cc1)c1ccc(C(=O)O)cc1	nt	i[13.5 µM]	nt	nt	nt
CCOC(=O)C1=NN(C(=O)COc2ccccc2)C(O)(c2ccc(Cl)cc2)C1 (stereo not drawn)	i	i	3.5µM	i	11µM
CCc1ccccc1NC(=O)/C(=C/c1ccco1)c1ccccc1	45µM	?	i	i	i
CCOc1cc(/C=C(\C#N)C(N)=O)ccc1OS(=O)(=O)c1ccccc1	?	13µM	i	i	?
CCOC(=O)N1CCN(C(=O)c2ccc3c(=O)n(Cc4ccc(OC)cc4)c(=S)[nH]c3c2)CC1	i	i	i	i	?
CCc1nc2c(OCC(=O)c3ccc(F)cc3)cccn2c1N(C)C(=O)c1cccs1	nt	nt	nt	i	nt
O=C(Nc1cccc(F)c1)N1CCCC2(CCN(C(=O)c3ccco3)CC2)C1	i	?	i	nt	i
CCOc1cccc(-c2c(C(=O)N/N=C(\C)c3ccncc3)nnn2-c2nonc2N)c1	i	nt	i	i	i
CCOC(=O)C1=C(C)N=c2s/c(=C\c3ccc(O)c([N+](=O)[O-])c3)c(=O)n2C1c1ccccc1OC (stereo not drawn)	i	nt	?	?	i
COc1ccc(CNC(=S)Nc2ccc(F)c(Cl)c2)cc1OC	i	i	11µM	i	i
Fc1ccc(-c2nc3c4ccccc4ccn3c2Cc2ccsc2)cc1	nt	nt	nt	i	nt
Cc1ccc(C(C2=C(O)CC(C)(C)CC2=O)C2C(=O)CC(C)(C)CC2=O)s1 (stereo not drawn)	35µM	8.9µM	i	4.7µM	i
CCc1cc(=S)n2c([nH]c3ccccc32)c1C#N	44.7µM	?	?	?	i
OC[C@@H]1CN(Cc2ccc3c(c2)OCO3)C[C@H](n2cnc3c(N4CCCC4)ncnc32)O1	nt	nt	nt	i	nt
SMILES	Sfp inh	ALDH1A1 inh	RORgamma inh	PLK1 PBD inh	Gal4-VP16 FLuc
O=C1C=C(Nc2ccc(F)cc2)c2ccccc2C1=O	nt	nt	nt	i	nt
CCOc1ccc(-c2cn3ccccc3n2)cc1	i	?	6.3µM	i	?
CCOC(=O)C1=C(C)N(C)C(=O)NC1c1cc2c(cc1[N+](=O)[O-])OCO2 (stereo not drawn)	50µM	i	i	i	i
O=[N+]([O-])c1ccc(Nc2nc(N/N=C\c3ccc4c(c3)OCO4)nc(N3CCCCC3)n2)cc1	i	?	4.47µM	i	?
CC(C)(C)c1ccc(/C=C2\SC(=O)N(CCNC(=O)c3cccc(S(=O)(=O)N4CCOCC4)c3)C2=O)cc1	i	?	?	i	2µM
COc1ccc(CNC(=O)C(c2ccc(C)o2)N(Cc2cccs2)C(=O)Cc2cccs2)cc1 (stereo not drawn)	i	3.55µM	i	i	?
O=C(Nc1nccs1)c1ccccc1Br	i	nt	i	i	i
COC(=O)Nc1sc2c(c1C(=O)N1CCOCC1)CCC(C)C2 (stereo not drawn)	?	?	i	27µM	i
CCCCCCCCN1C(=O)[C@H](CC(=O)NCc2cccs2)C[C@@]2(C(=O)OC)CC(C)(C)CC=C12	nt	nt	nt	i	nt
CC(C)(C)C(=O)NC(=S)Nc1sc2c(c1C(N)=O)CCC2	45µM	2µM	i	?	i
CC1(c2nnnn2-c2ccc3c(c2)OCCO3)CCC(=O)N1CCCn1ccnc1 (stereo not drawn)	nt	nt	nt	i	nt
Cc1cccc(CS(=O)(=O)c2ncc(Cl)c(C(=O)Nc3c(C)cccc3C)n2)c1	i	nt	?	18.9µM	8.91µM

From PubChem BioAssay
